The results in this text go back to PubChem BioAssay (NCATS).

The target of assay [1] is Lysosomal acid glucosylceramidase (Homo sapiens) (UniProt P04062). The assay is described as follows: Glucocerebrosidase-p2 (AID 348; in the data active means potency below about 10 µM; further: potency means the concentration at half of the fitted maximal effect). The note with it: purified GBA, blue fluorogenic substrate, 40 min. The method, boiled down:
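Normal human glucocerebrosidase (0.2 nM) with blue fluorogenic substrate (80 uM final) in citrate/phosphate pH 5.9 with 10mM sodium taurocholate, 0.01% tween-20; 40 min RT, NaOH/glycine stop; fluorescence Ex 365/Em 440; AC50 from a titration from 0.6 nM upwards.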

Assay [2] can be described thus: AP1 Signaling Pathway (AID 357; active means well fitted curve in either direction with a large enough effect, not every such curve was filed as active;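 further: ME-180 reporter cells stimulated with EGF at its EC50 level; on the % scale 0 is the no-effect control and ±100 the full control effect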). The settings on record: ME-180 AP-1-bla reporter, EGF-induced, beta-lactamase ratio, 5 h; at 7.69 µM (top of the series) unless noted. The method, boiled down:
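AP-1-bla ME-180 cells, Opti-MEM + 0.5% dialyzed FBS, plated overnight 37 °C. Cpd titration + EC50 EGF, 5 h 37 °C. CCF4 2.5 h RT; ex 405, em 460/530 ratio → %activity, AC50.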

Assay [3] deals with Cytochrome P450 1A2 (Homo sapiens) (UniProt P05177). Put plainly: p450-cyp1a2 (AID 410; calls by dose curve; further: potency means the concentration at half of the fitted maximal effect). The settings on record: recombinant CYP1A2, luciferin-ME demethylation, luminescence; series mostly up to 57 µM. In a few lines:
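20nM CYP1A2, 100uM Luciferin-ME (=Km), 100mM KPO4; cpd 10 min RT; +NADPH regen, 60 min RT; stop/detect 20 min; luminescence. Normalized to furafylline 57 uM = full inhibition.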

Assay [4] is described as follows: NFAT Signaling Pathway (AID 444; active means well fitted curve in either direction with a large enough effect, not every such curve was filed as active;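 further: carbachol stimulus at about its EC50 of 1 µM final; on the % scale 0 is the no-effect control and ±100 the full control effect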). The settings on record: Jurkat NFAT-bla M1, carbachol, beta-lactamase ratio, 5 h; at 7.69 µM (top of the series) unless noted. The method, boiled down: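 Jurkat cells with NFAT-driven β-lactamase reporter and co-expressed M1 receptor, stimulated with carbachol (final 1 uM, ~EC50), compound titration, 5 h at 37 °C. CCF4 loaded 1 h at RT; 460/530 nm ratio gave %activity and AC50.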

Assay [5] is described as follows: Stat Signaling Pathway (AID 446; active means well fitted curve in either direction with a large enough effect, not every such curve was filed as active;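 further: ME-180 cervical cancer cells given 40 pM IL-6 alongside compound; SIE-controlled beta-lactamase reporter measured as 460/530 nm FRET emission ratio; on the % scale 0 is the no-effect control and ±100 the full control effect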). The note with it: ME-180 SIE beta-lactamase reporter, IL-6 stimulated, 5 h; at 7.69 µM (top of the series) unless noted. In a few lines: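 Emission at 460 and 530 nm (excitation 405 nm) reports SIE-controlled beta-lactamase in ME-180 cells. Cells received compound with 40 pM IL-6 for 5 hrs at 37 C; data scaled between 300 pM IL-6 and 125 nM JAK-inhibitor controls.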

In assay [6] the target is Glucocorticoid receptor (Homo sapiens) (UniProt P04150). Put plainly: GR-GFP Redistribution (AID 450;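 active means compounds whose dose series gives a full or clear partial fitted curve of increased nuclear translocation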; further: potency means the concentration at half of the fitted maximal effect). The note with it: U2OS GR-GFP nuclear translocation, laser cytometry, 2 h.
Glucocorticoid receptor (Homo sapiens), sequence (P04150 whole entry, looked up): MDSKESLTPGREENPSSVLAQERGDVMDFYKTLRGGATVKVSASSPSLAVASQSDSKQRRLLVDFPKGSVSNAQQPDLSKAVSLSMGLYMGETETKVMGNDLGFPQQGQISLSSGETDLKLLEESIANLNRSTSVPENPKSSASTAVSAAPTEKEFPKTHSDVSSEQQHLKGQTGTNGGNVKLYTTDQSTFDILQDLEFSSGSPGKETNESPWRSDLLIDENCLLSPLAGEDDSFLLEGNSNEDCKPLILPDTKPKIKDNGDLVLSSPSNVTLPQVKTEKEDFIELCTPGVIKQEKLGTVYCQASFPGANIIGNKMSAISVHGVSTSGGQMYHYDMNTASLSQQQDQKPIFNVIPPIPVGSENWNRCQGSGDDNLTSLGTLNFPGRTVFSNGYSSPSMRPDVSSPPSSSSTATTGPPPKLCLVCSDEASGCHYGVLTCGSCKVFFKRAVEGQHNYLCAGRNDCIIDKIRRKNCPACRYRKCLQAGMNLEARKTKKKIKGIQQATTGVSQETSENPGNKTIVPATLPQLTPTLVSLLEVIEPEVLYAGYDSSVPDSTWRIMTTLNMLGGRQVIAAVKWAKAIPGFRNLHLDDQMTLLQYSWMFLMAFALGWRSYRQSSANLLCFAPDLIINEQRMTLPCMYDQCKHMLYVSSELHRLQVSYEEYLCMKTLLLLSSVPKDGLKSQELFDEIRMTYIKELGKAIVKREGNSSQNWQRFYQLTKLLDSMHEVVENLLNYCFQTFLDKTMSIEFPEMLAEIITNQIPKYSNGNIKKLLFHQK
Assay [7] shares this target. The assay is described as follows: GR-EFC Redistribution (AID 451; calls by dose curve; further: potency means the concentration at half of the fitted maximal effect). The note with it: CHO-K1 GR-EFC translocation, beta-gal luminescence, 2 h. In a few lines:
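CHO-K1 cells expressing nuclear EA and GR-ED fragments of b-gal; compounds titrated up to 46 uM final, 2 h at 37 C. GR nuclear translocation read as complemented b-gal luminescence after 1 h RT detection.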

Assay [8] has as its target Mitogen-activated protein kinase 10 (Mus musculus) (UniProt Q61831). The assay is described as follows: JNK3 AlphaScreen Assay (AID 530; active means well fitted curve in either direction with a large enough effect, not every such curve was filed as active;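 further: kinase came from lysate of stimulated human HepG2 cells; signal reports phosphorylation of biotinylated GST-cJun 1-79 at Ser73 with 10 µM ATP; on the % scale 0 is the no-effect control and ±100 the full control effect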). The settings on record: JNK3 lysate, c-Jun phosphorylation; series mostly up to 57.1 µM. The method, boiled down: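 HepG2 lysate (IL-1b/TNFa pre-activated) + biotin-GST-cJun 1-79 + anti-pSer73 cJun; cpd titration, 15 min RT; ATP 10 uM start; Tris pH 7.6, MgCl2, DTT, vanadate; beads in EDTA buffer; AlphaScreen.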
(In general: Bead proximity is the source of the signal in Alpha formats.)

The target in assay [9] is Cytochrome P450 3A4 (Homo sapiens) (UniProt P08684). Put plainly: qHTS Assay for Activators of Cytochrome P450 3A4 (AID 885). Further: nearly all actives have a fitted effect of over 65% in size. The note with it: recombinant CYP3A4, Luciferin-PPXE luminescence, 60 min; series mostly up to 57.1 µM. In a few lines: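 Activators are scored by enhanced luminescence from CYP3A4 conversion of luciferin-PPXE (25uM, equal to KM) to luciferin, after 60 min at RT with an NADPH-regenerating system.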
Cytochrome P450 3A4 (Homo sapiens), sequence (P08684 whole entry, looked up): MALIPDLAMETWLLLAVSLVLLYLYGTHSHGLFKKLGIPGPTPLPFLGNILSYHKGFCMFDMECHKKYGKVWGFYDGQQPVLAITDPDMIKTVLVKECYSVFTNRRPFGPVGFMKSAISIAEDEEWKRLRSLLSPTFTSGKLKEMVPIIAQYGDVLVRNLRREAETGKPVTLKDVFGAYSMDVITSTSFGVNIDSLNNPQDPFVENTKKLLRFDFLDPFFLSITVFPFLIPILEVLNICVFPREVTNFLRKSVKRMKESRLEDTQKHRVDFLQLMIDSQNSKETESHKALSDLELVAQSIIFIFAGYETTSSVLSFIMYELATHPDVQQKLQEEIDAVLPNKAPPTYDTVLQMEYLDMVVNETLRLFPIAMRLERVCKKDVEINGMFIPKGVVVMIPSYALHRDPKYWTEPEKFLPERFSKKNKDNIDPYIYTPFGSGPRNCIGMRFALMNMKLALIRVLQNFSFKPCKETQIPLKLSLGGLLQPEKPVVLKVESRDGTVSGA
Background: Quantitative high-throughput screening tests each substance at several concentrations.

Assay [10] in a line: qHTS Assay for Lipid Storage Modulators (AID 1519; calls by dose curve). The settings on record: Drosophila S3 cells, BODIPY lipid droplet/cell ratio, laser cytometry, cells loaded with oleic acid; for activity change, negative = inhibition: at 57.5 µM (top of the series). The method, boiled down:
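Cells seeded at 5,000 per well were treated with compounds over a concentration series and loaded with oleic acid (400 uM, as added). Lipid droplet fluorescence (488 nm excitation, 500-530 nm channel) was read by laser-scanning cytometry and normalized to 20 uM Triacsin C.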

Assay [11] addresses Dual specificity protein kinase CLK4 (Homo sapiens) (UniProt Q9HAZ1). Put plainly: qHTS Assay for Inhibitors of CDC-like Kinase 4 (Kinase-Glo Assay) (AID 1770). Further: nearly all actives have a fitted effect of over 65% in size. Further: potency means the concentration at half of the fitted maximal effect. The note with it: recombinant Clk4, Kinase-Glo ATP depletion luminescence; series mostly up to 66.7 µM. The method, boiled down:
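Inhibition was judged from remaining ATP, measured by Ultra-Glo luciferase bioluminescence after Clk4 (25 nM) had acted on RS peptide at 1 uM ATP for 4.5 hours, room temperature.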

Assay [12] has the same target. Put plainly: qHTS Assay for Inhibitors of CDC-like Kinase 4 (ADP-Glo Assay) (AID 1771). Further: nearly all actives have a fitted effect of over 70% in size. Further: potency means the concentration at half of the fitted maximal effect. The settings on record: recombinant CLK4, ADP-Glo luminescence; series mostly up to 80 µM. The method, boiled down: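 25 nM Clk4, 100 uM RS peptide, 1 uM ATP (final); 2 mM MgCl2, 0.5 mM EGTA, 2.5 mM DTT, 0.01% Triton X-100; 1 hr RT. ADP-Glo readout: ATP depletion 45 min, conversion/luciferase 30 min, luminescence.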

For assay [13] the target is unchanged. The assay is described as follows: qHTS Assay for Inhibitors of CDC-like Kinase 4 (ADP-FP Assay) (AID 1795). Further: nearly all actives have a fitted effect of over 60% in size. Further: potency means the concentration at half of the fitted maximal effect. The settings on record: Transcreener ADP fluorescence polarization; series mostly up to 50 µM. In a few lines: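 Inhibition of ADP formation by 6.25 nM Clk4 is measured using 1 uM ATP and 100 uM RS repeat peptide over one hour. Produced ADP displaces a fluorescent tracer from antibody, lowering polarization.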

Assay [14] addresses Ubiquitin carboxyl-terminal hydrolase 1 (Homo sapiens) (UniProt O94782). Put plainly: Inhibitors of USP1/UAF1: Pilot qHTS (AID 504865).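 Further: rhodamine fluorescence freed from ubiquitin-rhodamine substrate followed over time; top concentration of the series differs between compounds; on the % scale 0 is the no-effect control and ±100 the full control effect; nearly all actives have a fitted effect of over 35% in size.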 The note with it: purified USP1/UAF1, Ub-rhodamine cleavage fluorescence; series mostly up to 54.9 µM. The method, boiled down:
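Kinetic fluorescence assay: 1nM USP1/UAF1, 15 min compound preincubation, then 150nM Ub-Rho; 480/540 nm.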

For assay [15], the target named is 3',5'-cyclic-AMP phosphodiesterase 4B (Homo sapiens) (UniProt Q07343). Put plainly: qHTS Assay for Inhibitors of PDE-IV (AID 607; active means well fitted activation curve with a large enough effect in the main read-out, with a control signal flat, not every such curve was filed as active; further: % of control where 0% means no effect). The note with it: HEK293 ACTOne CNG channel cells, membrane potential fluorescence; series mostly up to 22.9 µM. In a few lines:
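The readout is membrane depolarisation from a cAMP-sensing CNG channel, detected with a potential dye at ex 535/em 590. Cells were HEK293-derived (endogenous PDE-IV) at 1000 cells/well, titrated up to 22.9 uM final.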

Assay [16] in a line: qHTS Assay for Identification of Small Molecule Agonists for Hypoxia Response Element Signaling Pathway (AID 914; active means well fitted activation curve with a large enough effect in the signal ratio, with a control signal flat, not every such curve was filed as active; the % refers to the signal ratio; further: % of control where 0% means no effect). The note with it: ME-180 (cervical carcinoma) HRE-bla reporter, beta-lactamase ratio, CoCl2, 17 h; activation: stronger effect = higher value. In a few lines: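 Read-out: CCF4 FRET ratio of 460nm to 530nm emission (excitation 405nm) after 2.5 hours at room temperature, taken from HRE-bla ME-180 cells that had been exposed to compound and EC50 CoCl2 for 17 hours.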

For assay [17], the target named is Cytochrome P450 2C19 (Homo sapiens) (UniProt P33261). Put plainly: qHTS Assay for Inhibitors and Substrates of Cytochrome P450 2C19 (AID 899). Further: potency means the concentration at half of the fitted maximal effect; nearly all actives have a fitted effect of over 60% in size. The note with it: recombinant CYP2C19, luciferin-H EGE luminescence; series mostly up to 57.1 µM. The method, boiled down:
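Luminescent read-out of luciferin formed from Luciferin-H EGE (10uM, equal to KM). Enzyme 5nM in 50mM KPO4; compound added, 10 min at 37C, then NADPH regenerating system for 60 min at 37C. Full inhibition defined by 57uM ketoconazole.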

Setting [18] is: measured here: cell count channel max response.
The mark [19] stands for this setting: measured here: lipid channel max response.

Results filed as inconclusive are left out. Activity calls are given as the source filed them. Unless noted, the call rests on the fitted dose curve; in most records, active means well fitted curve in the direction sought with a large enough effect; inconclusive means small, poorly fitted or top-dose-only effect, or another doubt; inactive means no such curve, though single readings can be large; an effect the other way counts as inactive or inconclusive. Some results are limits rather than exact numbers.

3',5'-cyclic-AMP phosphodiesterase 4B (Homo sapiens), sequence (Q07343 whole entry, looked up): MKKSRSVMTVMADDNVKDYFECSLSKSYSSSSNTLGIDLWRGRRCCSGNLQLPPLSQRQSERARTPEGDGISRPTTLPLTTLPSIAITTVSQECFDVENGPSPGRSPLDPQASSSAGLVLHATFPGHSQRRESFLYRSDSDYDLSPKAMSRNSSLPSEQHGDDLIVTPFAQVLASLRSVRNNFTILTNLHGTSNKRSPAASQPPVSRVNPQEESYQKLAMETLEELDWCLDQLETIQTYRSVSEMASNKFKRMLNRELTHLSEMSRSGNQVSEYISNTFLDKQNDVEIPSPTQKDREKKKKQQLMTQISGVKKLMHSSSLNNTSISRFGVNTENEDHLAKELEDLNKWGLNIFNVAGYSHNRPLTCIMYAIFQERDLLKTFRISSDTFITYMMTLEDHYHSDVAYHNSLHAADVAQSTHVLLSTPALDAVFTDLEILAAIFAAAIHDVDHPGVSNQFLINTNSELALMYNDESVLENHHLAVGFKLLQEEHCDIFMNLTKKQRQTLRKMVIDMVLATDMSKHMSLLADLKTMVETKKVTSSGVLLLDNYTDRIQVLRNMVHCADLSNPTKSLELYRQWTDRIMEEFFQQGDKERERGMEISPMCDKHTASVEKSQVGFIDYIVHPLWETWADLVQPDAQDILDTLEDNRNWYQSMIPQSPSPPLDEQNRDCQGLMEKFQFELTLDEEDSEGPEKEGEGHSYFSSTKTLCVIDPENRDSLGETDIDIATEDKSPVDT
Dual specificity protein kinase CLK4 (Homo sapiens), sequence (Q9HAZ1 whole entry, looked up): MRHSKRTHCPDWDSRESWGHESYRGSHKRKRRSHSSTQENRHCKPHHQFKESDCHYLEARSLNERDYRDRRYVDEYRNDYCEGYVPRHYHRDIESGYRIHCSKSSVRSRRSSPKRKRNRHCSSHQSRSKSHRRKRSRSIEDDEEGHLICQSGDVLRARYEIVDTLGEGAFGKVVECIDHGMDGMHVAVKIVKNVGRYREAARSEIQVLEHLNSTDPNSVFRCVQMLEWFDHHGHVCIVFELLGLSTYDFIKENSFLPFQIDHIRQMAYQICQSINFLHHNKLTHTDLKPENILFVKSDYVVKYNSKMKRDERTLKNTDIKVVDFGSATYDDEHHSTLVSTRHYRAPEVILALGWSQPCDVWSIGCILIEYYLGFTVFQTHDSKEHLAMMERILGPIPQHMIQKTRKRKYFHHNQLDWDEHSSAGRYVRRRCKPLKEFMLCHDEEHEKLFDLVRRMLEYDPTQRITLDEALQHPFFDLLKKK
Cytochrome P450 1A2 (Homo sapiens), sequence (P05177 whole entry, looked up): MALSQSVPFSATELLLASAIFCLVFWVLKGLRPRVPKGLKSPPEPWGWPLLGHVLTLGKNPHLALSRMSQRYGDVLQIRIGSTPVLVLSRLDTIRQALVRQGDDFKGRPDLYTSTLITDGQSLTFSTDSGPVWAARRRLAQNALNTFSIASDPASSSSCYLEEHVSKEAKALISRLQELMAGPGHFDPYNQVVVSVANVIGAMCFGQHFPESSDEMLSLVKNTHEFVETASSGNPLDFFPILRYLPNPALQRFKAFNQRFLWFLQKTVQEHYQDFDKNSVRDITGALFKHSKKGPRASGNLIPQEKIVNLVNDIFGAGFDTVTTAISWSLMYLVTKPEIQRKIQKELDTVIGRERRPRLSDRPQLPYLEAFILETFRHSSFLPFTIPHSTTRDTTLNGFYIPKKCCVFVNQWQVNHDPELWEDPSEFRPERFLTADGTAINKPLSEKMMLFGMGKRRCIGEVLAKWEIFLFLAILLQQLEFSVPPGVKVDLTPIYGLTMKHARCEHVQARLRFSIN
Ubiquitin carboxyl-terminal hydrolase 1 (Homo sapiens), sequence (O94782 whole entry, looked up): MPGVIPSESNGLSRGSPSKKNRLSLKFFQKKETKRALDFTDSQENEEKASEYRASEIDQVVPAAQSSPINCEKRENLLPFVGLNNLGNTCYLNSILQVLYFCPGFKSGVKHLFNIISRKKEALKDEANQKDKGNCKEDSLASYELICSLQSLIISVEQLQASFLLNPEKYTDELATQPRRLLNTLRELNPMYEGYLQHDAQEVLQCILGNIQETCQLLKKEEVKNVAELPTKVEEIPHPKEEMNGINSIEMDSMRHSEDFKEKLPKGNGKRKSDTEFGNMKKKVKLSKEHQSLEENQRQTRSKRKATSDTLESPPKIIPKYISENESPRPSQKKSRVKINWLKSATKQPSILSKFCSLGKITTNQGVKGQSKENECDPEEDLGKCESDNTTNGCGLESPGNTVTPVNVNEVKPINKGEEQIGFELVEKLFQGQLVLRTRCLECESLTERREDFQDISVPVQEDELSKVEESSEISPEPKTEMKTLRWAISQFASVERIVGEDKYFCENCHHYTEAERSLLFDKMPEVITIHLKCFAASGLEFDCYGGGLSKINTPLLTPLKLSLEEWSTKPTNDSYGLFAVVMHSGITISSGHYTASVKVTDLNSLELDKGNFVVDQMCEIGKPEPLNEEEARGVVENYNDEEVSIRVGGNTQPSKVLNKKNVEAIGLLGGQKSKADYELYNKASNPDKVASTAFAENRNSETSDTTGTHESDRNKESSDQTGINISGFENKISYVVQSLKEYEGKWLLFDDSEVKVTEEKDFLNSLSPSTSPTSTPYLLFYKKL
Lysosomal acid glucosylceramidase (Homo sapiens), sequence (P04062 whole entry, looked up): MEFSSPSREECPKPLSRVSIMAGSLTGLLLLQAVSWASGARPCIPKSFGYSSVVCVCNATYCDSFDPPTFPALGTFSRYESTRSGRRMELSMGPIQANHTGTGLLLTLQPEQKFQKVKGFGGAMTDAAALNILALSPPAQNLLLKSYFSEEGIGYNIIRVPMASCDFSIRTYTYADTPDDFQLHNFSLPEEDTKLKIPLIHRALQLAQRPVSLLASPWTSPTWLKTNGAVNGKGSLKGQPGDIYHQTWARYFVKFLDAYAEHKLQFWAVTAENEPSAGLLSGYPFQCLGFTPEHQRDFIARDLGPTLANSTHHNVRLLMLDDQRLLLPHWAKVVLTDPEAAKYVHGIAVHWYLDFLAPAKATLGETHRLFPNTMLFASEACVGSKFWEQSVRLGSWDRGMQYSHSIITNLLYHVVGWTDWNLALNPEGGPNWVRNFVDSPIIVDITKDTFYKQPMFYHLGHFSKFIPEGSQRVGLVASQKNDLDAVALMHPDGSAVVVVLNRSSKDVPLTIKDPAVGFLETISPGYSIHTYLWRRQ
Cytochrome P450 2C19 (Homo sapiens), sequence (P33261 whole entry, looked up): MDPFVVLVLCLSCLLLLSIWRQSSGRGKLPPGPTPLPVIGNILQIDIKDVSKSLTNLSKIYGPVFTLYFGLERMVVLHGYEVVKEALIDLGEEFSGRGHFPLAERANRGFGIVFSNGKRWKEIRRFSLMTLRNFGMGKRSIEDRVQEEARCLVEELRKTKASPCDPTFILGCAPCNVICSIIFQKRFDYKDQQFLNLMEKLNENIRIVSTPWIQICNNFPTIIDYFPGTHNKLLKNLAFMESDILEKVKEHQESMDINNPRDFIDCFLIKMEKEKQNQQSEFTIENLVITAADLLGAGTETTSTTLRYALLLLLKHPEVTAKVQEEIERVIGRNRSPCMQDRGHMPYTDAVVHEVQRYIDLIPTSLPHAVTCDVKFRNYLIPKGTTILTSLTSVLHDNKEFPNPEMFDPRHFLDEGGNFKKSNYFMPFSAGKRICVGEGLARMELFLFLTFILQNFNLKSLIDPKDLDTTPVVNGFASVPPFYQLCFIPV

Turning to `CC(=O)NCCNc1ncnc2ccc(-c3ccccc3C)cc12`, the Potency in assay [1] was > 11.4 µM (inactive); in assay [3], 0.631 µM (active); in [6] it was > 46 µM (inactive); in [7], > 46 µM (inactive); in [11], 15.8 µM (active); in assay [12] it was 12.6 µM (active). In addition, the Potency in assay [13] was 12.6 µM (active). Besides, the activity change, negative = inhibition is 28% (inactive) in assay [2], -4.6% (inactive) in [4] and 3.95% (inactive) in assay [10]. In addition, the activity, negative = inhibition in [5] was -8.49% (inactive). Further, the Potency result in assay [8], in assay [9] and in assay [14] was “inactive” in each case. Moreover, the max response in [10] (setting [18]) is 28.7%; in [10] (setting [19]), 28.3%.

In the case of `COc1cccc(Nc2ncc3nc(C)c(=O)n(-c4ccccc4)c3n2)c1`, the Potency is > 11.4 µM (inactive) in [1]; 5.01 µM (active) in assay [3]; > 9.22 µM (inactive) in assay [6]; > 46 µM (inactive) in assay [7]; 10 µM (active) in assay [11]; 12.6 µM (active) in assay [12]. Besides, the Potency in [13] is 1.58 µM (active). Moreover, the activity change, negative = inhibition in [4] was 11.1% (inactive); in [10] it was -6.79% (inactive). In addition, the activity, negative = inhibition in assay [5] is -20.1% (inactive). For the same compound, the Potency entry in assay [8], in [15], in assay [9] and in assay [14] was “inactive” each time. In addition, the figures for the max response in assay [10] (setting [18]) and in assay [10] (setting [19]) were -3.12% and -13.9%, respectively.

As to `O=c1cnc2cnc(N3CCNCC3)nc2n1C1CC1`, the Potency in assay [1] was > 11.4 µM (inactive); in assay [7] it was > 46 µM (inactive). In addition, the activity change, negative = inhibition in assay [2] was -8.15% (inactive); in [4] it was -1.86% (inactive); in assay [10], 0.852% (inactive). In assay [5], the activity, negative = inhibition was -7.26% (inactive). The Potency entry in assay [8], in assay [15], in assay [11], in assay [12], in [13] and in assay [14] was “inactive” each time. For the same compound, the max response came out at 9.12% in [10] (setting [18]) and 7.84% in assay [10] (setting [19]).

In the case of `COc1cccc(Cn2c(=O)c(CCc3ccccc3)nc3cnc(N4CCNCC4)nc32)c1`, the Potency in assay [1] was > 11.4 µM (inactive); in [3], 12.6 µM (active); in assay [6], > 9.22 µM (inactive); in assay [7], > 46 µM (inactive). Further, the activity change, negative = inhibition is 4.19% (inactive) in assay [2], 19.7% (inactive) in [4] and 3.32% (inactive) in [10]. Also, the activity, negative = inhibition in [5] was -8.25% (inactive). For the same compound, the Potency entry in assay [8], in [15], in assay [9], in [11], in [12] and in assay [13] was “inactive” throughout. The Potency entry in assay [14] was “inactive”. The activation in [16] was 8.93% (inactive). For the same compound, the results for the max response in assay [10] (setting [18]) and in assay [10] (setting [19]) were 9.35% and 12.1%, respectively.

As to `COc1ccccc1-c1ccc2ncnc(NCc3ccccc3)c2c1`, the Potency in [1] was > 11.4 µM (inactive); in assay [3], 2 µM (active); in assay [6] it was > 46 µM (inactive); in assay [7], > 46 µM (inactive); in assay [17], 3.98 µM (active); in assay [11], 3.98 µM (active). Also, the Potency in assay [12] is 6.31 µM (active); in [13], 2.82 µM (active). For the same compound, the figures for the activity change, negative = inhibition in assay [2], in assay [4] and in assay [10] were -25.6% (inactive), 0.253% (inactive) and -15.2% (inactive), respectively. Also, the activity, negative = inhibition in [5] was -8.43% (inactive). The Potency result in assay [8], in assay [9] and in assay [14] was “inactive” throughout. Moreover, the max response in assay [10] (setting [18]) was -12.6%; in assay [10] (setting [19]), -27.8%.
